From PubChem
Shown are actives, neighbours in structure and some others; about 1.1% of the full set was active somewhere.
AmpC inh no detg – blocks E. coli AmpC beta-lactamase in detergent-free assay | P00811 | AmpC nitrocefin hydrolysis, absorbance 480 nm, 0.0001% Triton | Potency, µM (series often up to 57.1 µM), for inactives: top-dose activity change, negative = inhibition, actives largely listed as inhibitors | 330,000 compounds, 0.52% hits | AID 485341;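 note: plate controls were no compound for no effect and no enzyme for full effect; nearly all actives have a fitted effect of over 20% in size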
Target sequence (P00811 whole entry, looked up): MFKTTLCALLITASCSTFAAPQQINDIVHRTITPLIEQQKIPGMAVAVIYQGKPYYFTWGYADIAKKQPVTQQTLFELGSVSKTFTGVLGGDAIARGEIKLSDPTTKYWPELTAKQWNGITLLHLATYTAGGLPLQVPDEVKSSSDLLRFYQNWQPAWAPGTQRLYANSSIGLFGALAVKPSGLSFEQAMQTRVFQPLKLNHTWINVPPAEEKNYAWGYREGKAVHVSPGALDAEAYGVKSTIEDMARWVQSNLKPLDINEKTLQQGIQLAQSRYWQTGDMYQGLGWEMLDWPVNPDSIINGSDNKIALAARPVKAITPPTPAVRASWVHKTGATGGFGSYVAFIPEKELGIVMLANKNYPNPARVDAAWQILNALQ
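20 mM phosphate pH 7.0 + 0.01% (detergent screen) or 0.0001% Triton X-100; 5.3 nM AmpC reagent; cpd preinc 15 min RT; nitrocefin (800 uM stock) to start; A480 q20 s × 4 min; Activity was normalised to no-enzyme and no-compound control wells.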
AmpC inh detg – AmpC beta-lactamase inhibition with detergent present | P00811 | AmpC hydrolysis of nitrocefin, absorbance 480 nm, 0.01% Triton | Potency, µM (doses to about 114 µM), for inactives: at the top dose activity change, negative = inhibition, hits mostly inhibitors | 370,000 compounds, 0.041% hits | AID 485294;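 note: 0% = no-compound wells and -100% = no-enzyme wells; nearly all actives have a fitted effect of over 25% in size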
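20 mM phosphate pH 7.0 + 0.01% (detergent screen) or 0.0001% Triton X-100; 5.3 nM AmpC reagent; cpd preinc 15 min RT; nitrocefin (800 uM stock) to start; A480 q20 s × 4 min; Activity was normalised to no-enzyme and no-compound control wells.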
Vaccinia mCherry – vaccinia inhibition (mCherry reporter). Vaccinia virus mCherry reporter infection, fluorescence. Potency, µM (top dose mostly 36.5 µM), without a hit: at the top dose activity change, negative = inhibition, most hits filed as inhibitors. AID 720579. 310,000 compounds, 0.63% hits; calls by dose curve; tested in A549 cells; note: nearly all actives have a fitted effect of over 35% in size
Vaccinia Venus – vaccinia inhibition (Venus reporter). Vaccinia virus Venus reporter expression, fluorescence. AID 720580. 330,000 compounds, 0.46% hits. Potency, µM (series often up to 36.5 µM), for inactives: at the highest dose activity change, negative = inhibition, hits mostly inhibitors; calls by dose curve; tested in A549 cells; note: nearly all actives have a fitted effect of over 30% in size
* = called active by the depositor; i = inactive; u = inconclusive; x = not tested or not shown; [ ] = remark or other dose. Unless noted, calls come from the whole dose curve; as a rule, active = well fitted curve in the direction sought with a large enough effect; inconclusive = small, poorly fitted or top-dose-only effect, or another doubt; inactive = no such curve, though single readings can be large; an effect the other way counts as inactive or inconclusive. Unless noted, % is set by controls: 0 for no effect and ±100 for the full control effect; potency is the fitted concentration of half-maximal effect.

SMILES	AmpC inh no detg	AmpC inh detg	Vaccinia mCherry	Vaccinia Venus
CNC(=O)CSc1nc2cc(S(=O)(=O)Nc3ccccc3OC)ccc2o1	24%	-1%	13µM*	u
COc1ccc(C(=O)NCCS(=O)(=O)NCc2ccc3c(c2)OCO3)cc1	-38%	u	-14%	-2%
CCNS(=O)(=O)c1ccc(NC(=O)Nc2ccccc2OC)cc1	-21%	2%	-12%	-9%
C[C@H](NC(=O)c1ncn2c1c(=O)[nH]c1ccc(Br)cc12)c1ccccc1	x	x	u	13µM*
CN1Cc2c(N3CCOCC3)nc3sc(C(=O)c4ccc(Br)cc4)c(N)c3c2CC1(C)C	164%	3%	6.3µM*	-26%
COc1ccc(C=C(C(=O)c2ccccc2)C(=O)c2ccccc2)cc1	x	x	i	-5%
O=c1[nH]c(-c2ccccn2)nc2sc(-c3ccccc3)cc12	-12%	-2%	4.5µM*	u
CC(=O)c1cc(-c2ccccc2)n(CC(=O)Nc2cccc(C)c2)c1C	14µM*	u	-2%	-20%
O=C(Cn1nc(C(=O)O)c2ccccc2c1=O)Nc1cc(Cl)cc(Cl)c1	11µM*	-3%	-5%	-7%
O=C(N/N=C/c1ccc(O)c(O)c1)c1cccc(S(=O)(=O)N2CCCCC2)c1	14µM*	4%	i	-1%
Cn1cnnc1Sc1ccc(CN2CCOc3ccc(C4=Cc5ccccc5CC4)cc3C2)o1	x	x	-23%	-6%
CC[n+]1ccnc2ccccc21	x	x	18µM*	13µM*
CCCN1C(=O)/C(=C/c2ccc(N3CCOCC3)cc2)NC1=S	-11%	-2%	x	x
COc1cccc(C(=O)NC(=S)Nc2ccccc2N2CCOCC2)c1	-2%	4%	i	-12%
O=S(=O)(c1cc(O)ccc1O)c1cccc2c(S(=O)(=O)c3cc(O)ccc3O)cccc12	20µM*	-10%	-5%	3%
O=C(NC1CCC(n2cc(C(=O)NC3CC3)nn2)CC1)C(=O)c1ccccc1 (stereo unspecified)	x	x	-12%	-8%
CC(=NNC(=S)SCc1ccccc1)c1ccccn1	x	x	10µM*	u
O=C(NC[C@@H]1CCCN2CCCC[C@H]12)c1cnn(-c2nccc(-c3ccco3)n2)c1C1CC1	x	x	-7%	8%
CCOc1ccc(S(=O)(=O)Nc2ccc(C(=O)NNC(=O)c3ccncc3)cc2)cc1	-13%	7%	-1%	-6%
O=C(NCc1cccnc1)/C(=C\c1ccc(-c2cccc(Cl)c2)o1)S(=O)(=O)c1ccccc1	2%	5%	11µM*	10µM*
O=C(c1cc(-c2ccc(Cl)cc2)on1)N1CCN(c2ccc(F)cc2)CC1	-20%	u	-4%	-3%
Cc1ccc(C2=NOC(=O)/C2=C\C=C\c2ccccc2)cc1	32µM*	-12%	-7%	9%
Cc1ccc(N(C(=O)CNC(=O)c2ccco2)C(C(=O)NC2CCCCC2)c2cccnc2)cc1C (stereo unspecified)	69%	-12%	-8%	1%
CCCc1cc(C(=O)Nc2c(C)nn(Cc3ccc(Cl)c(Cl)c3)c2C)no1	x	13%	-24%	-16%
COc1cc(C(=O)N/N=C/C23CC[C@@H](O)CC2(O)CC[C@@H]2[C@@H]3CCC3(C)C(C4=CC(=O)OC4)CCC23O)ccc1O (stereo partly specified)	22%	-7%	10µM*	u
SMILES	AmpC inh no detg	AmpC inh detg	Vaccinia mCherry	Vaccinia Venus
O=C1CCC[C@@H]2C[C@@]3(C[C@@H]4CCN1[C@H]24)Nc1cc([N+](=O)[O-])ccc1NC3=NCc1ccccc1	x	x	-11%	-29%
COc1ccc(/C=N/NC(=O)c2ccc(-c3ccccc3)cc2)cc1O	35µM*	-8%	-24%	-23%
COc1ccccc1/C=C/c1cncc(/C=C/c2ccccc2OC)c1	x	x	u	-22%
CCC(CC)NC(=O)Nc1cccc(C)c1C	-9%[2.29 µM]	-1%	x	x
O=C(Nc1cc(Sc2nc3ccccc3s2)cc([N+](=O)[O-])c1)c1ccccc1	13µM*	-14%	u	u
CCOC(=O)N1CCC2(CC1)C(C#N)=C(N)Oc1n[nH]c(CSc3ccc(C)cc3)c12	1%	4%	-22%	-14%
Cn1c(SCC(=O)Nc2cccc(F)c2)nnc1-c1cccnc1	-8%	-8%	x	x
O=C(NCc1cc(C(F)(F)F)ccc1Cl)c1cccc2c1C(=O)c1ccc(-c3ccc(OC(F)(F)F)cc3)cc1S2(=O)=O	-18%	x	x	x
CCC(=O)Nc1ccc(-c2nnc(SCc3ccccc3)n2C)cc1	x	x	-15%	-26%
COc1ccc2c(c1OC)C(=O)OC2Nc1nc(-c2cc3cc(Br)ccc3oc2=O)cs1 (stereo unspecified)	32µM*	-11%	u	u
Cc1ccccc1OCCC(=O)N(Cc1ccccc1)c1c(N)n(Cc2ccccc2)c(=O)[nH]c1=O	-39%	3%	-10%	-21%
CCCn1c(N)c(C(=O)CSc2nc3ccccc3s2)c(=O)[nH]c1=O	-28%	2%	11µM*	-15%
COc1ccc(OC)c(NC(=O)Nc2ccc3c(c2)CCC3)c1	8.9µM*	-6%	x	x
CCc1cccc2c(C(=O)COC(=O)c3ccccc3)c[nH]c12	-31%	u	-6%	-7%
COc1ccc(-c2cc(-c3cc(OC)ccc3O)[nH]n2)cc1	-33%	u	u	u
Cc1c(O)nc(SCC(=O)Nc2ccc3c4c(cccc24)CC3)n(-c2ccccc2)c1=O	35µM*	-2%	-9%	6%
CC(C)CCCCCCCCCCCCC(=O)NCC(=O)NC1C(O)C(O)C(Nc2ncnc3nc[nH]c23)OC1C(O)CO (stereo unspecified)	x	x	40µM*	11µM*
O=C(COC(=O)c1ccc([N+](=O)[O-])o1)Nc1cccc(S(=O)(=O)N2CCCCC2)c1	-48%	-15%	i	-8%
CN(C)CCN1C(=O)c2cccc3cc([N+](=O)[O-])cc(c23)C1=O	x	x	1.1µM*	u
CCCCNC(=O)[C@@H]1CC=C[C@@H]2CCN(Cc3ccc(OC)c(OC)c3)C(=O)[C@@H]21	x	x	i	-7%
O=C(CCl)NCCNC(=O)c1cc(OCC(F)(F)F)ccc1OCC(F)(F)F	0%	-3%	2µM*	2µM*
O=C(Nc1ccncc1)Nc1ccc(Br)cc1Cl	7.9µM*	u	-1%	-12%
Oc1cccc(/C=N/NC(=S)Nc2cccnc2)c1O	32µM*	-4%	u	u
C[C@@H]1C[C@@H]([C@H](O)CC2CC(=O)NC(=O)C2)C(=O)[C@@H](C)C1	-5%	3%	0.32µM*	0.28µM*
CCOc1ccc(/C=C/C(=O)C(C(N)=O)=C2SCCS2)cc1	-1%	-4%	4.5µM*	-26%
